# Bioassay records (PubChem)
# Compounds with a hit are over-represented: about 5.9% of the library has one in this group of screens.
# KB-V1 cytotox – KB-V1 MDR subline cytotoxicity; AID 1347076; KB-V1 MDR cells viability, CellTiter-Glo, 72 h; 3.4% of 400,000 active; Potency, µM (top dose mostly 46.1 µM), usual class: cytotoxic; also: % is scaled to controls: 0 for no effect and ±100 for the full control effect; nearly all actives have a fitted effect of over 60% in size
#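 Compound-treated KB-V1 multidrug-resistant cells, 72 h, 37 degrees C; viability by CellTiter-Glo. Fitted qHTS curves give the values.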
# KB-3-1 cytotox – kills parental KB-3-1 adenocarcinoma cells. Potency, µM (titrated, usually from 46.1 µM), usual class: cytotoxic. KB-3-1 viability, CellTiter-Glo ATP luminescence, 72 h. 1.4% of 400,000 active. AID 1347075; also: % is scaled to controls: 0 for no effect and ±100 for the full control effect; nearly all actives have a fitted effect of over 60% in size
#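 KB-3-1 cells, DMEM (no phenol red) + 10% FBS; compound by pin transfer, 72 h, 37 °C. Readout: CellTiter-Glo luminescence after 10 min. Data normalized, curve-fitted.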
# S2 tox – viability counter-screen for ATXN expression inhibitors; S2 cells (HEK-293 line with an ATXN2-luciferase reporter) viability, CellTiter-Fluor protease fluorescence, 24 h; Potency, µM (highest dose often 56.7 µM), actives largely listed as cytotoxic; 0.49% of 400,000 active; AID 651635; also: nearly all actives have a fitted effect of over 40% in size
# ATXN2 expr inh – ATXN2 expression inhibition; 0.72% of 360,000 active; Potency, µM (series often up to 57 µM), without a hit: at the top dose activity change, negative = inhibition, usual class: inhibitors; HEK-293 ATXN2-luciferase reporter, luminescence, 24 h; AID 1745845; also: % is scaled to controls: 0 for no effect and ±100 for the full control effect; nearly all actives have a fitted effect of over 55% in size
#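 ATXN2-luciferase reporter cells (luciferase flanked by upstream and downstream ATXN2 gene portions) were treated 24 h at 37 °C with compounds at up to 57 uM. SteadyGlo luminescence gave expression; GF-AFC fluorescence gave viability.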
# TGFb SMAD3 inh – TGF-b pathway inhibition; HepG2 CAGA-GFP TGF-b/SMAD3 reporter, GFP fluorescence, 18 h; TGF-beta stimulated, 500 pg/mL final; Potency, µM (titrated, usually from 46.1 µM), inactives show top-dose activity, negative = inhibition, usual class: inhibitors; 1.2% of 410,000 active; also: % is scaled to controls: 0 for no effect and ±100 for the full control effect; nearly all actives have a fitted effect of over 65% in size
#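 Cell-based qHTS in HEPG2 carrying a CAGA-GFP Smad reporter; compounds added before 500 pg/mL final TGF-beta, 18 h incubation at 37 degrees C, GFP fluorescence quantified per cell by imaging cytometry.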
# HepG2 tox-1 – counter-screen for TGF-b inhibitors: cytotoxicity in HepG2 cells. Potency, µM (top dose mostly 46.1 µM), for the others: at the top dose activity change, negative = cytotoxicity, actives largely listed as cytotoxic. HepG2 CAGA-GFP viability, ATP luminescence, 18 h. 0.76% of 410,000 active
#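 HepG2 CAGA-GFP cells (1000/well, DMEM with 1% FBS) received compound, then TGF-beta at 500 pg/mL final, and were incubated 18 hours at 37 degrees C. Viability was read by CellTiter-Glo luminescence. Media-only wells were set as complete cell-killing and DMSO as no toxicity.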
# TGFb CAGA inh – confirmation of TGF-b signaling inhibitors in HepG2 reporter cells. 63% of 1,600 active. Potency, µM (titrated, usually from 46.1 µM), inactives show at the highest dose activity, negative = inhibition, usual class: inhibitors. HepG2 CAGA-GFP TGF-b reporter, GFP fluorescence, 18 h; cells stimulated with TGF-beta, 500 pg/mL. shares compounds with TGFb SMAD3 inh; also: % is scaled to controls: 0 for no effect and ±100 for the full control effect; nearly all actives have a fitted effect of over 65% in size
# HepG2 tox-2 – counter-screen for TGF-b inhibitors: cytotoxicity in HepG2 cells | shares compounds with TGFb SMAD3 inh | Potency, µM (top dose mostly 46.1 µM), inactives show at the top dose activity, negative = cytotoxicity, usual class: inhibitors | HepG2 CAGA-GFP viability, ATP luminescence, 18 h; cells stimulated with TGF-beta, 500 pg/mL | 27% of 1,600 active; also: % is scaled to controls: 0 for no effect and ±100 for the full control effect; nearly all actives have a fitted effect of over 70% in size
# TGFb CCL64 inh – blocks TGF-b signaling in CCL64 reporter cells. shares compounds with TGFb SMAD3 inh. CCL64 CAGA-GFP reporter, TGF-b stimulated, GFP fluorescence, 18 h. Potency, µM (series often up to 46.1 µM), inactives show at the top dose activity, negative = inhibition, hits mostly inhibitors. 41% of 1,600 active. AID 720536; also: nearly all actives have a fitted effect of over 65% in size
# COP TGFb inh – validation of TGF-b inhibitors in HepG2 COP promoter reporter | shares compounds with TGFb SMAD3 inh | Potency, µM (highest dose often 46.1 µM), for the others: at the top dose activity, negative = inhibition, actives largely listed as inhibitors | 3% of 1,600 active | HepG2 COP-GFP TGF-b reporter, GFP fluorescence, 18 h; cells stimulated by added recombinant TGF-beta; also: nearly all actives have a fitted effect of over 70% in size
# * = called active by the depositor; i = inactive; ? = inconclusive; · = not tested or not shown. Calls follow the shape of the dose curve; as a rule, active = well fitted curve in the direction sought with a large enough effect; inconclusive = small, poorly fitted or top-dose-only effect, or another doubt; inactive = no such curve, though single readings can be large; an effect the other way counts as inactive or inconclusive. Potency is read from the fitted curve at half-maximal effect.
SMILES,KB-V1 cytotox,KB-3-1 cytotox,S2 tox,ATXN2 expr inh,TGFb SMAD3 inh,HepG2 tox-1,TGFb CAGA inh,HepG2 tox-2,TGFb CCL64 inh,COP TGFb inh
COc1ccc(CC(=O)O/N=C(\N)c2ccncc2)cc1OC,i,i,i,·,-2%,-1%,·,·,·,·
COc1ccc(CNC(=O)c2ccc(-c3nc(CSc4ccccc4)c(C)o3)cc2)cc1OC,i,i,i,-8%,1%,-15%,·,·,·,·
COc1ccc(C2/C(=C(/O)c3ccccc3)C(=O)C(=O)N2c2ccccn2)cc1 (stereo not drawn),i,i,i,13%,6%,5%,·,·,·,·
O=C(CCCCCCCCC#CI)Oc1ccccc1,·,·,i,-13%,·,·,·,·,·,·
COc1ccc(OC)c2sc(NC(=O)CCS(=O)(=O)c3ccccc3)nc12,i,?,?,0%,?,21%,2.3µM*,16µM*,4.6µM*,-3%
CCOC(=O)C1CCCN(c2ncnc3c2nnn3C)C1 (stereo not drawn),i,i,·,·,18%,-13%,·,·,·,·
CC(C)C[C@H]1CNC(=S)N1C[C@H]1CCCN1C[C@H](Cc1ccccc1)N1C[C@H](Cc2ccc(O)cc2)N(CCc2ccccc2)C1=S,?,?,?,?,7.1µM*,-9%,12µM*,-24%,?,12%
O=C(Cn1ccn(-c2ccc(F)cc2)c(=O)c1=O)Nc1ccccc1C(F)(F)F,·,·,·,·,-9%,-3%,·,·,·,·
O=Cc1ccc(N2CCOCC2)cc1,i,i,·,·,19%,1%,·,·,·,·
Cc1nn2c(=O)cc(COC(=O)c3ccccc3NC(=O)C3CCCCC3)nc2s1,·,·,·,·,-6%,2%,·,·,·,·
Cc1ccc(-c2nc(-c3cc4c([nH]c3=O)CC(C)(C)CC4=O)sc2C)cc1,i,i,i,11%,4%,2%,·,·,·,·
O=C(N/N=C/c1cccc(Oc2ccccc2)c1)c1cccc(Br)c1,i,i,i,2%,?,-18%,·,·,·,·
COC(=O)C1CCC(=O)N1C(c1ccc(OC)cc1)c1cc(OC)c(OC)c(OC)c1 (stereo not drawn),7.3µM*,0.82µM*,?,4%,2µM*,2%,?,-2%,5.8µM*,?
CC(=NNC(=O)c1ccncc1)c1ccccc1O,i,?,i,?,0%,-13%,·,·,·,·
Cn1cnc([N+](=O)[O-])c1Sc1nc(N)nc2c1ncn2C1CC(O)C(CO)O1 (stereo not drawn),5.2µM*,3.7µM*,?,-35%,4µM*,-39%,4.1µM*,?,19%,82%
O=S(=O)(NC1CCCC1)c1ccc(S(=O)(=O)N2CCc3ccccc32)cc1,?,?,?,?,?,4%,9.2µM*,-18%,-2%,-11%
CCCC(=O)N1CCN(c2nc3ccccc3s2)CC1,i,?,i,·,-7%,-23%,·,·,·,·
COc1cccc(-c2cc3c(c(OC)c2)OCCN(S(=O)(=O)c2ccccc2OC(F)(F)F)C3)n1,·,·,i,·,·,·,·,·,·,·
Cc1c(NC(=O)c2cc([N+](=O)[O-])ccc2N2CCOCC2)cccc1-c1nc2ccccc2o1,i,?,i,8%,?,-13%,·,·,·,·
COc1cccc(N(CC(=O)NCCSc2ccccc2)S(C)(=O)=O)c1,i,i,i,3%,6%,-15%,·,·,·,·
CC1(C)Cc2ccccc2C2=NNC(=O)C2=N1,?,?,?,?,3.2µM*,-89%,4.6µM*,7.3µM*,?,12µM*
O=C(CCS(=O)(=O)c1ccccc1)Nc1nc2ccc(F)cc2s1,i,?,i,-11%,3.5µM*,-21%,1.2µM*,-27%,10µM*,31%
Cc1ccnc(NC(=S)N2CCN(c3cccc(C(F)(F)F)c3)CC2)c1,?,?,?,?,13µM*,-23%,7.3µM*,13µM*,-15%,30%
C[C@]12c3[nH]c4ccc(Cl)cc4c3CCN1C(=O)[C@@H](CC(=O)NCC13CC4CC(CC(C4)C1)C3)C[C@@H]2C(=O)N1CCOCC1,?,?,?,?,10µM*,-71%,21µM*,?,?,79%
CN(C)c1ccc(/C=C/c2ccnc3c(O)cccc23)cc1,i,?,·,·,-1%,-4%,·,·,·,·
COc1cc(/C=C(\C#N)c2nc3ccc(C)cc3[nH]2)ccc1OCc1ccc(C)cc1,i,i,·,44%,?,-6%,·,·,·,·
O=C(CC1(O)C(=O)N(Cc2ccccc2Cl)c2ccccc21)c1ccco1 (stereo not drawn),?,?,i,5%,-20%,-21%,·,·,·,·
COCCNc1nc(NCc2ccccc2)nc2ccsc12,?,i,i,-8%,2.5µM*,-23%,3.7µM*,?,4.1µM*,57%
O=C(Nc1nc2cc3c(cc2s1)OCCO3)c1ccc([N+](=O)[O-])o1,?,3.3µM*,i,17%,?,-16%,0.82µM*,4.1µM*,?,24%
